Among the data in publication PMC9838217, “Structure of SALL4 zinc finger domain reveals link between AT-rich DNA binding and Okihiro syndrome” are binding signal values, retold here.

Residue numbers refer to the chain shown, from its start.

Assay in all cases: HT-SELEX; high values mean tight binding
Holding throughout (conditions): protein: recombinant; vector His6-GST; dsDNA, one strand shown

Test [1] addresses T1, SALL4 ZFC4 WT (HT-SELEX) (Mus musculus, UniProt Q8BX22 870-940).
T1 sequence: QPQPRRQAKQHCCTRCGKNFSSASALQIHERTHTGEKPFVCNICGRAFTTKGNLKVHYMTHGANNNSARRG
The method in brief: (§1)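 DNA from a random library (1.5 µg in the first cycle, 200 ng afterwards) was incubated with purified recombinant mouse SALL4 zinc finger cluster 4, residues 870–940 (1 µg), for 10 min at room temperature in 100 µl buffer: 10 mM Tris–HCl pH 7.5, 50 mM NaCl, poly(dI-dC), DTT. Bound complexes were pulled down on Ni2+ beads, washed and PCR-amplified, and the selection was repeated for up to 6 cycles in triplicate. MiSeq reads were scanned for 6-mers, and binding signal is each canonical k-mer's read fraction as fold change over the initial random library.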

Test [2] concerns the target T2, SALL4 ZFC4 R900W (HT-SELEX) (Mus musculus, UniProt Q8BX22 870-940, R900W).
T2 sequence: T1 sequence with R31W
The essentials: as §1

The target in test [3] is T3, SALL4 ZFC4 G921D (HT-SELEX) (Mus musculus, UniProt Q8BX22 870-940, G921D).
T3 sequence: T1 sequence with G52D
The method in brief: as §1

Regarding CAGGAC, the figures for the binding signal in test [1], in test [2] and in test [3] were 0.423 ± 0.0322 fold-change vs cycle 0, 0.487 ± 0.0192 fold-change vs cycle 0 and 0.578 ± 0.0205 fold-change vs cycle 0, respectively.
Regarding GAGCAC, the binding signal is 0.415 ± 0.0413 fold-change vs cycle 0 in test [1], 0.537 ± 0.0508 fold-change vs cycle 0 in test [2] and 0.674 ± 0.0417 fold-change vs cycle 0 in test [3].
On to CCCGAA, for which the binding signal in test [1] is 0.314 ± 0.0034 fold-change vs cycle 0; in test [2] it was 0.403 ± 0.0174 fold-change vs cycle 0; in test [3], 0.512 ± 0.0767 fold-change vs cycle 0.
On to GAAAAA, for which the binding signal in test [1] worked out at 1.86 ± 0.136 fold-change vs cycle 0; in test [2], 1.6 ± 0.0749 fold-change vs cycle 0; in test [3], 1.47 ± 0.105 fold-change vs cycle 0.
For the sequence ACCAGA, the figures for the binding signal in test [1], in test [2] and in test [3] were 0.795 ± 0.0237 fold-change vs cycle 0, 0.921 ± 0.0435 fold-change vs cycle 0 and 0.947 ± 0.0126 fold-change vs cycle 0, respectively.
As for AGAAGC, the binding signal in test [1] was determined as 0.652 ± 0.0323 fold-change vs cycle 0; in test [2], 0.745 ± 0.0224 fold-change vs cycle 0; in test [3] it was 0.845 ± 0.0201 fold-change vs cycle 0.
In the case of ATCACG, the binding signal was found to be 0.751 ± 0.0409 fold-change vs cycle 0 in test [1], 0.856 ± 0.012 fold-change vs cycle 0 in test [2] and 0.923 ± 0.0125 fold-change vs cycle 0 in test [3].
As for ACAAGC, the binding signal worked out at 0.616 ± 0.0453 fold-change vs cycle 0 in test [1], 0.707 ± 0.0111 fold-change vs cycle 0 in test [2] and 0.798 ± 0.0212 fold-change vs cycle 0 in test [3].
Consider TTAGAA, for which the figures for the binding signal in test [1], in test [2] and in test [3] were 1.97 ± 0.0545 fold-change vs cycle 0, 2.01 ± 0.0848 fold-change vs cycle 0 and 1.75 ± 0.166 fold-change vs cycle 0, respectively.
For the sequence CACAGG, the figures for the binding signal in test [1], in test [2] and in test [3] were 0.432 ± 0.00836 fold-change vs cycle 0, 0.527 ± 0.0297 fold-change vs cycle 0 and 0.624 ± 0.0533 fold-change vs cycle 0, respectively.
For the sequence TAATTA, the binding signal in test [1] is 4.1 ± 0.33 fold-change vs cycle 0; in test [2], 2.77 ± 0.208 fold-change vs cycle 0; in test [3], 2.33 ± 0.317 fold-change vs cycle 0.
Regarding GGTCAC, the binding signal in test [1] was 0.432 ± 0.0454 fold-change vs cycle 0; in test [2], 0.512 ± 0.0261 fold-change vs cycle 0; in test [3], 0.662 ± 0.0597 fold-change vs cycle 0.
With GTGTAA, the binding signal in test [1] was 1.24 ± 0.0525 fold-change vs cycle 0; in test [2] it was 1.37 ± 0.0544 fold-change vs cycle 0; in test [3] it was 1.28 ± 0.0793 fold-change vs cycle 0.
As for AACTCA, the binding signal in test [1] came to 1.37 ± 0.0562 fold-change vs cycle 0; in test [2] it was 1.48 ± 0.0196 fold-change vs cycle 0; in test [3], 1.4 ± 0.113 fold-change vs cycle 0.
Regarding TACTAA, the binding signal came to 2.076 ± 0.0175 fold-change vs cycle 0 in test [1], 2.12 ± 0.0758 fold-change vs cycle 0 in test [2] and 1.87 ± 0.135 fold-change vs cycle 0 in test [3].
In the case of TCGAAA, the results for the binding signal in test [1], in test [2] and in test [3] were 0.999 ± 0.0813 fold-change vs cycle 0, 1.02 ± 0.0328 fold-change vs cycle 0 and 1.06 ± 0.0355 fold-change vs cycle 0, respectively.
As for CAATGG, the binding signal in test [1] turned out to be 0.767 ± 0.067 fold-change vs cycle 0; in test [2], 0.849 ± 0.0267 fold-change vs cycle 0; in test [3] it was 0.923 ± 0.0362 fold-change vs cycle 0.
For CAAGCA, the values for the binding signal in test [1], in test [2] and in test [3] were 0.6412 ± 0.00497 fold-change vs cycle 0, 0.724 ± 0.0186 fold-change vs cycle 0 and 0.814 ± 0.0122 fold-change vs cycle 0, respectively.
Take CATAAC: the binding signal was found to be 1.83 ± 0.124 fold-change vs cycle 0 in test [1], 1.43 ± 0.0541 fold-change vs cycle 0 in test [2] and 1.37 ± 0.0667 fold-change vs cycle 0 in test [3].
As for CTGACA, the binding signal in test [1] came to 0.738 ± 0.0153 fold-change vs cycle 0; in test [2], 0.843 ± 0.0362 fold-change vs cycle 0; in test [3], 0.914 ± 0.0368 fold-change vs cycle 0.
On to ATAGAT, for which the binding signal in test [1] is 2.3 ± 0.159 fold-change vs cycle 0; in test [2] it was 2.05 ± 0.124 fold-change vs cycle 0; in test [3], 1.86 ± 0.167 fold-change vs cycle 0.
In the case of GCAAAA, the binding signal in test [1] stood at 0.804 ± 0.0195 fold-change vs cycle 0; in test [2], 0.786 ± 0.0174 fold-change vs cycle 0; in test [3], 0.873 ± 0.0736 fold-change vs cycle 0.
As for ACAACA, the binding signal turned out to be 1.16 ± 0.0181 fold-change vs cycle 0 in test [1], 1.28 ± 0.0315 fold-change vs cycle 0 in test [2] and 1.25 ± 0.0467 fold-change vs cycle 0 in test [3].
Regarding TGCCAA, the binding signal came to 0.456 ± 0.0199 fold-change vs cycle 0 in test [1], 0.502 ± 0.00872 fold-change vs cycle 0 in test [2] and 0.652 ± 0.0602 fold-change vs cycle 0 in test [3].
With ATAGAC, the binding signal in test [1] worked out at 1.2 ± 0.024 fold-change vs cycle 0; in test [2], 1.29 ± 0.0416 fold-change vs cycle 0; in test [3], 1.3 ± 0.09 fold-change vs cycle 0.
Regarding GATAAA, the binding signal turned out to be 2.01 ± 0.0629 fold-change vs cycle 0 in test [1], 1.92 ± 0.127 fold-change vs cycle 0 in test [2] and 1.69 ± 0.118 fold-change vs cycle 0 in test [3].
The matching figures for CCTTTC: 0.765 ± 0.031 fold-change vs cycle 0, 0.942 ± 0.0414 fold-change vs cycle 0 and 0.934 ± 0.0409 fold-change vs cycle 0.
The matching figures for TAGCCA: 0.536 ± 0.0328 fold-change vs cycle 0, 0.614 ± 0.0132 fold-change vs cycle 0 and 0.733 ± 0.0537 fold-change vs cycle 0.
For the sequence AGCTGA, the binding signal in test [1] is 0.687 ± 0.028 fold-change vs cycle 0; in test [2], 0.802 ± 0.0342 fold-change vs cycle 0; in test [3], 0.882 ± 0.0146 fold-change vs cycle 0.
In the case of ACGATA, the figures for the binding signal in test [1], in test [2] and in test [3] were 1.28 ± 0.0502 fold-change vs cycle 0, 1.3 ± 0.0452 fold-change vs cycle 0 and 1.26 ± 0.0543 fold-change vs cycle 0, respectively.
